Rev-erbA mod: modulators of human Rev-erb alpha DNA binding; hit rate 0.79% among 370,000; P20393; AID 1259318; Rev-erbα–FITC-DNA binding, fluorescence polarization, 90 min; activity, % at 10 µM;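 active = activity above about 14%, limit read from the data; passing the limit was not always enough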;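 also: 0% = DMSO wells with 35 nM protein and 100% = DMSO wells with 750 nM protein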
V-ATPase pHluor: alters yeast V-ATPase proton transport | hit rate 0.37% among 350,000 | AID 504577 | S. cerevisiae, pHLuorin cytosolic pH fluorescence | response, % at 10 µM; in the data active = response mostly above about 7.3%, no sharp cut-off; inactive = mostly below about 5.4%; also: actives read high
NPR1 activator: GC-A (human) enzyme activation. HEK293 GC-A cells, cGMP TR-FRET, EC30 ANP; 0% at EC30 ANP, 100% saturating ANP. hit rate 0.14% among 370,000. activation, % at 10 µM. AID 1671463; in the data active = activation above about 40%
PG9 Ab binder: binds the HIV-1 gp120 antibody PG9 | TR-FRET gp120-PG9 antibody binding | inhibition, % at 6.7 µM | hit rate 0.43% among 360,000; in the data active = inhibition above about 8.5%
GC-B act: GC-B (human) receptor activation. HEK293-GC-B cells, CNP EC30, cGMP TR-FRET; 0% at EC30 CNP, 100% saturating CNP. activation, % at 10 µM. hit rate 0.11% among 370,000. AID 1920062;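 active = activation at 10 µM reaching about 35% in either raw or pattern-adjusted values, limit read from the data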
Target sequence (P20594 whole entry, looked up): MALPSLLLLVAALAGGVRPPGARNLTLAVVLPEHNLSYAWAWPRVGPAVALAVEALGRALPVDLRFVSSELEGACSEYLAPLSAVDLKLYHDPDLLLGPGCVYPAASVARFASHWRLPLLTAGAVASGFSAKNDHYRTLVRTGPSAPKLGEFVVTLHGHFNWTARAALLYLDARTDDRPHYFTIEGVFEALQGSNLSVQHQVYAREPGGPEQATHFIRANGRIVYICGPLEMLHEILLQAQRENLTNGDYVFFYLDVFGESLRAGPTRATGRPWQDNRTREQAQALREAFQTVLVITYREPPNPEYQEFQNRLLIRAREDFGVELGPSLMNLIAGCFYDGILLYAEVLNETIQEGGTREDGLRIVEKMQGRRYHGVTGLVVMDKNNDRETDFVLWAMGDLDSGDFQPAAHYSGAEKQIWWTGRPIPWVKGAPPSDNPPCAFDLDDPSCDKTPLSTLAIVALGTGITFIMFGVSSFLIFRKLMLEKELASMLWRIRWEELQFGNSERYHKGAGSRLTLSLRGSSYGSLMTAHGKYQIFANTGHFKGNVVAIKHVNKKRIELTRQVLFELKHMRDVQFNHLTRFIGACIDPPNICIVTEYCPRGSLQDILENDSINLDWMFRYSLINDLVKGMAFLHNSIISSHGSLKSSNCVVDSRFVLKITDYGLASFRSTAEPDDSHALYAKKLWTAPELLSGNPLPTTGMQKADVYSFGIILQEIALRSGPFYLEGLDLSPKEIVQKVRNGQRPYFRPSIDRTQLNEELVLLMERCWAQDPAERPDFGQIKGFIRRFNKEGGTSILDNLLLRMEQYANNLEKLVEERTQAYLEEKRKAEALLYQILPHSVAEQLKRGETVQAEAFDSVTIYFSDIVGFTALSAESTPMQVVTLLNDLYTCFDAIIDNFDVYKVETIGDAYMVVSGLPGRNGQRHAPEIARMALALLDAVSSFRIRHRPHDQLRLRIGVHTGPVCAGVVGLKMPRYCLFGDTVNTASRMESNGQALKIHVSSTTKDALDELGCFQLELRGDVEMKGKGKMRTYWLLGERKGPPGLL
Starred values were filed as active, the others as inactive; . = not tested or not shown. In the library only some 1.6% were active in any assay of this set; here they are far more common.

SMILES | Rev-erbA mod | V-ATPase pHluor | NPR1 activator | PG9 Ab binder | GC-B act
COc1cc(NC(=O)c2ccccn2)ccc1NC(=O)c1ccccc1Cl | -4.6 | . | 2.4 | . | -5.1
CCOC(=O)[C@@]12CCC3=C1N(CCC3)C(=O)[C@H](CC(=O)N1CCN(C(=O)C3CC3)CC1)C2 | -0.9 | . | -2.0 | . | 0.6
CCCCOC(=O)c1ccc(NC(=O)C(=O)NCc2ccncc2)cc1 | -4.2 | -0.3 | -0.6 | -3.4 | 0.9
COc1ccc2oc(C(=O)OC(C)C(=O)N(C)c3ccccc3)c(C)c2c1 (stereo unspecified) | -3.1 | 0.5 | -0.5 | -1.1 | 1.8
CCNC(=O)CCC/C=C\C[C@@H]1[C@@H](/C=C/[C@@H](O)CCc2ccccc2)[C@H](O)C[C@@H]1O | 9.7 | . | . | . | .
Nc1[nH]c2cc(C(F)(F)F)ccc2c1C(=O)NC1CCCCC1 | 1.8 | . | 1.3 | . | 0.1
CC1(C)NC(=O)N(CC(=O)Nc2nc(-c3ccc(F)cc3)cs2)C1=O | 0.9 | -0.3 | 47.8* | 0.9 | 6.5
COc1ccc(OC)c(-c2cc(C(=O)N3CCN(c4ccccc4)CC3)no2)c1 | -0.8 | 18.5* | 1.8 | -1.5 | -2.0
O=C(CCn1nnc(-c2cccs2)n1)NCc1cccs1 | 0.7 | . | 1.3 | . | -3.4
N#CC1=C(N)SC(N)=C(C#N)C1c1cccc(O)c1 | 0.6 | 4.0 | 1.0 | 22.1* | 1.4
COc1ccc(C)cc1NC(=O)CNC(=O)c1sc2ccccc2c1Cl | 4.0 | -2.4 | 1.9 | 3.0 | -3.0
C[C@@H](CCCCC1(C)OCCO1)CCC(=O)N(c1ccccc1)c1ccccc1 | -4.4 | . | -8.2 | . | -7.1
CCOC(=O)c1cc(-c2ccc([N+](=O)[O-])cc2)nc2c1c(=O)[nH]c(=O)n2Cc1ccccc1 | -27.7 | 2.2 | 0.3 | 1.6 | -1.1
OCCN1CCN(c2nc(-c3ccccc3)c3cc(Br)ccc3n2)CC1 | -1.9 | 3.7 | -6.3 | 8.7* | 6.6
Cc1cc(C)n(-c2ccc(C(=O)NCC(c3ccco3)N3CCCC3)cc2)n1 (stereo unspecified) | -6.5 | 16.4* | 0.1 | 1.9 | -0.3
CC(C)(C)OC(=O)N1CC=C2C(C#N)=C(N)C(C#N)(C#N)[C@H](c3cccnc3)[C@H]2C1 | -5.0 | 1.1 | 48.1* | -2.4 | -0.6
CC(=O)Nc1cccc(Oc2ncnc3scc(-c4ccc(C)cc4)c23)c1 | -1.0 | -6.2 | 55.4* | 0.5 | 58.5*
CCC12CN(C(=O)c3ccc(OC)cc3)CC(CC)(CN(C(=O)c3ccc(OC)cc3)C1)C2=O | 0.0 | 7.2 | -4.5 | 0.1 | 75.5*
O=C(Nc1ccc2oc(-c3cccnc3)nc2c1)c1ccc(Br)o1 | -1.3 | 6.2 | 1.8 | 0.3 | 7.6
O=C(CN1C(=O)NC2(CCCC2)C1=O)Nc1nc(-c2ccc(F)cc2)cs1 | -10.4 | -3.5 | 45.2* | 0.4 | 7.1
Cc1cc(-c2cccs2)c(C#N)c(=S)[nH]1 | 1.2 | -4.8 | 40.5* | 3.1 | 5.8
COc1cc(C2C(C#N)=C(N)Oc3cc(O)ccc32)cc2c1OCO2 (stereo unspecified) | -5.8 | -1.6 | 52.5* | -1.8 | -0.4
N#CC1=C(N)Oc2cc(O)ccc2C1c1ccccc1 (stereo unspecified) | 1.3 | 0.9 | 57.0* | 0.2 | -0.3
CCc1ccc2c(COC(=O)c3n[nH]c4ccccc34)cc(=O)oc2c1 | 10.3 | 5.7 | -8.0 | -0.8 | -6.0
CC(=O)NCCNc1nc2c(-c3ccccc3)nnn2c2ccccc12 | 2.8 | 3.5 | -12.5 | 1.2 | 0.8
C[C@H]1CN(C[C@H](Cc2ccccc2)C(=O)NCC(=O)O)CC[C@@]1(C)c1cccc(O)c1 | -3.5 | . | . | . | .
N#CC1=C(N)Oc2cc(N)ccc2C1c1cccc(Br)c1 (stereo unspecified) | -3.9 | -7.0 | 45.7* | 1.3 | 5.8
CC(C)Oc1ccc(CNC(=O)Cn2c(=O)c3cccn3c3cccnc32)cc1 | 0.6 | 1.2 | -1.3 | -1.9 | 2.4
N#CC1=C(N)Oc2cc3ccccc3cc2C1c1cccnc1 (stereo unspecified) | -2.0 | -2.1 | -8.0 | -0.8 | -3.1
CC(C)(C=O)C1=CC(=O)c2ccccc2C1=O | 0.0 | 15.6* | 8.4 | -2.4 | -2.3

Bioassay records deposited in PubChem by several laboratories.
